Assay results published in PubChem BioAssay (Tox21).
Results filed as inconclusive are left out. Calls of active or inactive are those of the source. Unless noted, calls follow the shape of the dose curve; as a rule, active = well fitted curve in the direction sought with a large enough effect in the repeat runs; inconclusive = weak or mixed curves; inactive = no such curve, though single readings can be large; an effect the other way counts as inactive or inconclusive.

Legend:
[1] = qHTS assay for small molecule agonists of the p53 signaling pathway (AID 651631; calls by dose curve; also: nearly all actives have a fitted effect of over 15% in size)
Summary of the method: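 Stably transfected HCT-116 cells (beta-lactamase behind p53 response elements) get compounds after a 5 h settling period; 16 h later at 37 °C, FRET substrate is loaded and fluorescence read after 2 h.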

[2] = qHTS assay for small molecules that induce genotoxicity in human embryonic kidney cells expressing luciferase-tagged ATAD5 (AID 651632); also: nearly all actives have a fitted effect of over 15% in size
Summary of the method: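 HEK293T cells carrying a luciferase reporter tagged to ATAD5 were exposed to compound or DMSO vehicle for 16 hr at 37C, 5% CO2. Amplite was added, and after 30 min at room temperature luciferase activity was read as a marker of ATAD5 induction.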

[3] = qHTS assay for small molecule agonists of the p53 signaling pathway - cell viability (AID 651633; calls by dose curve;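 also: p53RE-bla HCT reporter cells with a stable beta-lactamase p53 reporter; series mostly up to about 83 µM; nearly all actives have a fitted effect of over 30% in size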)
Summary of the method: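 p53RE-bla cells, seeded at 4,000 per well and rested 5 h at 37 C/5% CO2, received compounds in DMSO for 16 h at 37 C. CellTiter-Glo was then added, and luminescence was read after 30 min at room temperature to gauge cytotoxicity.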

[4] = qHTS assay for small molecules that induce genotoxicity in human embryonic kidney cells expressing luciferase-tagged ATAD5 - cell viability (AID 651634; calls by dose curve; also: nearly all actives have a fitted effect of over 25% in size)
Summary of the method: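 HEK293T cells expressing luciferase-tagged ATAD5 were exposed to compound or DMSO for 15.5 hr at 37C, 5% CO2. Viability was then read as live-cell protease activity by CellTiter-Fluor fluorescence after 30 min at 37C.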

[5] = qHTS assay for small molecule disruptors of the mitochondrial membrane potential - cell viability (AID 720634; calls by dose curve;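 also: human HepG2 liver cancer cells; series mostly up to about 83 µM; nearly all actives have a fitted effect of over 20% in size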)
Summary of the method: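 HepG2 cells seeded overnight at 37 C, then exposed to compound or DMSO for 1 hr at 37 C, 5% CO2. m-MPI dye added, then CellTiter-Glo for 30 min at room temperature; viability read as ATP luminescence.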

[6] = qHTS assay to test for compound auto fluorescence at 590 nm (red) in HepG2 cells (AID 720674)
Summary of the method: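 Rose Bengal sodium served as the red fluorophore standard. HepG2 monolayers (overnight attachment, MEM with 10% FBS) were exposed to test compounds for 1 hr at 37 C and read at Ex 540/Em 590 nm.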

[7] = qHTS assay to test for compound auto fluorescence at 535 nm (green) in HepG2 cells (AID 720675)
[8] = qHTS assay to test for compound auto fluorescence at 460 nm (blue) in HEK293 cells (AID 720678)
Summary of the method: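 HEK293, 2,000 cells/well, 10% dialyzed FBS; attach 4-5 hr 37C; pin compound or DMSO; o/n 37C/5% CO2; fluorescence 405/460 nm; triamterene-equivalent units.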

[9] = qHTS assay to test for compound auto fluorescence at 535 nm (green) in HEK293 cells (AID 720680)
[10] = qHTS assay to test for compound auto fluorescence at 460 nm (blue) in HEK293 cell free culture (AID 720681)
Summary of the method: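 Test compounds were pinned into cell-free culture medium (DMEM with 10% FBS) and fluorescence was read directly at Ex/Em 405/460 nm. Signals were expressed as fluorescence equivalents of triamterene, with DMSO vehicle as control.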

[11] = qHTS assay to test for compound auto fluorescence at 535 nm (green) in HEK293 cell free culture (AID 720682)
Summary of the method: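 Using fluorescein as calibrant, autofluorescence was quantified at 485/535 nm in cell-free DMEM containing 10% FBS after pintool addition of compound or vehicle.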

[12] = qHTS assay to test for compound auto fluorescence at 590 nm (red) in HEK293 cell free culture (AID 720683)
Summary of the method: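 Tox21 10K library compounds were pinned into cell-free DMEM with 10% FBS and fluorescence was read at excitation 540 nm. Activity is expressed as Rose Bengal sodium equivalency.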

[13] = qHTS assay to test for compound auto fluorescence at 590 nm (red) in HepG2 cell free culture (AID 720684)
Summary of the method: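 Measured in medium alone (MEM containing 10% FBS) following pintool addition of compound; emission at 590 nm with 540 nm excitation, referenced to Rose Bengal sodium.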

[14] = qHTS assay to test for compound auto fluorescence at 460 nm (blue) in HepG2 cell free culture (AID 720685)
Summary of the method: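 Compound (23 nL) or DMSO pinned into cell-free MEM with 10% FBS; blue fluorescence read at 405/460 nm excitation/emission, expressed as auto-fluorescence equivalency to triamterene.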

[15] = qHTS assay to test for compound auto fluorescence at 535 nm (green) in HepG2 cell free culture (AID 720686)
[16] = target: Glucocorticoid receptor (Homo sapiens) (UniProt P04150); test: qHTS assay to identify small molecule agonists of the glucocorticoid receptor (GR) signaling pathway (AID 720691; active = well fitted activation curve with a large enough effect in the signal ratio in the repeat runs, not every such curve was filed as active; the % refers to the signal ratio)
Chain of Glucocorticoid receptor (Homo sapiens) (P04150 whole entry, looked up): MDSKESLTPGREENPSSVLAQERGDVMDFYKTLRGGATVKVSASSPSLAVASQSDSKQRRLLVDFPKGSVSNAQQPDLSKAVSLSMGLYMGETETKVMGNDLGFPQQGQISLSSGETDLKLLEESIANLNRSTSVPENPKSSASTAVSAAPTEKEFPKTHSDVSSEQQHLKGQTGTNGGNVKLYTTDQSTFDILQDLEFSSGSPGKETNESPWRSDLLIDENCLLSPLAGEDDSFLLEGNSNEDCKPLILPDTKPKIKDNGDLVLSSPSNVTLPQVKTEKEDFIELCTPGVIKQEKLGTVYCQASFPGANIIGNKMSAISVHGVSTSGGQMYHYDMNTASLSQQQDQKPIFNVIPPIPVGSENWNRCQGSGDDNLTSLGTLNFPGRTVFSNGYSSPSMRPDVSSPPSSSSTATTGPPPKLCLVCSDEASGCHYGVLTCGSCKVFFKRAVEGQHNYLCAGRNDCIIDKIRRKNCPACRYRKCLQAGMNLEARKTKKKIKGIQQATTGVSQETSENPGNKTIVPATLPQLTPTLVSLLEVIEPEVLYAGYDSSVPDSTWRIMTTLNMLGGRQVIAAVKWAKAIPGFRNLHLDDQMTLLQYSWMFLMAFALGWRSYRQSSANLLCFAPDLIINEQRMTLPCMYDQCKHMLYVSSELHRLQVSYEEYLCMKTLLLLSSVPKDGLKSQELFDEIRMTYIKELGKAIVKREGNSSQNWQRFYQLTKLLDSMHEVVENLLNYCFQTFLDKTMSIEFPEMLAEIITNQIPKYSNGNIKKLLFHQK
Summary of the method: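 GR-bla HeLa cells (beta-lactamase reporter under glucocorticoid response element) were plated 4 h at 37 C/5% CO2, given compounds in DMSO, and incubated 18 h at 37 C. LiveBLAzer B/G FRET substrate was added for 2 h at room temperature, then fluorescence intensity read.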

[17] = qHTS assay to test for compound auto fluorescence at 590 nm (red) in HEK293 cells (AID 720679)
Summary of the method: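 Intensity at 540nm excitation and 590nm emission is reported as Rose Bengal sodium-equivalent autofluorescence. Measurements followed overnight exposure (37C, 5% CO2) of HEK293 cells, 2,000 per well, to 23 nL compound.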

[18] = target: Glucocorticoid receptor (Homo sapiens) (UniProt P04150); test: qHTS assay to identify small molecule antagonists of the glucocorticoid receptor (GR) signaling pathway (AID 720692; active = well fitted inhibition curve with a large enough effect in the signal ratio in the repeat runs, not every such curve was filed as active; the % refers to the signal ratio)
Summary of the method: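 GR-bla HeLa cells (beta-lactamase reporter under glucocorticoid response element) were pre-plated 4 h at 37 C, treated with compounds plus 5 nM dexamethasone (final) for 18 h, then read by LiveBLAzer B/G FRET fluorescence after 2 h.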

[19] = qHTS assay to test for compound auto fluorescence at 460 nm (blue) in HepG2 cells (AID 720687)
Summary of the method: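 Cells (2,000/well in MEM with 10% FBS) attached overnight at 37 C, then were exposed to compound or DMSO for 1 hr at 37 C, 5% CO2. Fluorescence read at Ex/Em 405/460 nm, expressed as triamterene-equivalent signal.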

[20] = qHTS assay for small molecule disruptors of the mitochondrial membrane potential (AID 720635)
Summary of the method: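 HepG2 cells (2,000/well) attached overnight at 37C, then took compound for 1 hr at 37C, 5% CO2. Mito-MPS dye was added for 30 min; fluorescence was read at 490/535 nm (monomers) and 540/590 nm (aggregates).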

Measured: Potency

c1coc(CNc2ncnc3nc[nH]c23)c1
not listed: [17] | [18] | [19] | [20]
inactive: all other assays above

CN(C)C(=O)Oc1cccc([N+](C)(C)C)c1
not listed: [11] | [19] | [20]
inactive: all other assays above

CC1OC1C1CCC2(C)OC2C1 (configuration not stated)
not listed: [13] | [19] | [20]
inactive: all other assays above

CC1=CCC(O)(C(C)C)CC1 (configuration not stated)
not listed: [14] | [16] | [18] | [20]
inactive: all other assays above

Cc1ccc(C(=O)Nc2ccc(S(=O)(=O)O)c3cc(S(=O)(=O)O)cc(S(=O)(=O)O)c23)cc1NC(=O)c1cccc(NC(=O)Nc2cccc(C(=O)Nc3cc(C(=O)Nc4ccc(S(=O)(=O)O)c5cc(S(=O)(=O)O)cc(S(=O)(=O)O)c45)ccc3C)c2)c1
not listed: [11] | [16] | [20]
inactive: all other assays above

CC1=CC(=O)[C@H]2C[C@@H]1C2(C)C
not listed: [20]
inactive: all other assays above

CN1[C@@H]2CC[C@H]1CC(OC(=O)C(O)c1ccccc1)C2 (some centres not stated)
not listed: [5] | [13] | [14] | [16] | [18]
inactive: all other assays above
